# Data reported in PubChem BioAssay.
# Entries with a potency or affinity are not part of this list. Calls of active or inactive are those of the source.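 Rule for the calls, unless noted: active = a dose-response fit showing signal loss, with half-maximal concentration no higher than twice the top tested dose; inconclusive = flat fit between 30% and 70% signal loss, or poor fit; inactive = the rest.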
# Experiment: inducers of Cryptococcus neoformans cell lysis, dose response, AK release luminescence, cherry-picks (AID 687000;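 active = fitted dose curve reaches 40% lysis signal rise at or below the highest valid concentration tested for that sample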;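 note: luminescent detection of adenylate kinase leaking from lysed yeast; 0% = median neutral control signal and 100% = double that signal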)
# Conditions: C. neoformans lysis, adenylate kinase release luminescence, 4 h, 100% = twice the neutral-control signal; series mostly up to 15 µM; lysis activity: at the top concentration
row,Compound,lysis activity
1,Cc1cccc(C)c1NC(=O)C(CCc1ccccc1)N1CCN(CCN(C)C)CC1 (centres undefined),-11.5% (inactive)
2,Cc1cccc(C)c1NC(=O)C(C)N1CCCCC1 (centres undefined),-16.1% (inactive)
3,Cc1noc(C)c1S(=O)(=O)Nc1ccc2c(c1)C(=O)N([C@@H](C)CO)C[C@H](C)[C@@H](CN(C)Cc1ccc3c(c1)OCO3)OCCCC[C@@H](C)O2,7.35% (inactive)
4,CCCNC(=O)N1C[C@@H]2[C@H](c3ccccc31)[C@H](CO)N2Cc1ccc(OC)cc1,2.41% (inactive)
5,O=C(c1cccc(F)c1)N1C[C@@H]2[C@H](c3ccccc31)[C@H](CO)N2Cc1cocn1,17.4% (inactive)

# Experiment: HepG2 cell cytotoxicity, dose response, cytotoxicity control, cherry-picks, set 2 (AID 687002)
# Conditions: HepG2 viability, ATP luminescence (CellTiter-Glo), 48 h; series mostly up to 26 µM; activity change, negative = cytotoxicity: at the top concentration
row,Compound,"activity change, negative = cytotoxicity"
1,COc1cccc(S(=O)(=O)N(C)C[C@H]2OCc3cnnn3CCCC(=O)N([C@H](C)CO)C[C@H]2C)c1,-6.82% (inactive)
2,COc1cccc(S(=O)(=O)Nc2ccc3c(c2)[C@H]2C[C@H](CC(=O)NCc4ccccc4F)O[C@@H](CO)[C@H]2O3)c1,4.13% (inactive)
3,COCC(=O)NC[C@@H]1N[C@@H](CO)[C@H]1c1ccc(C2=CCCC2)cc1,-8.64% (inactive)
4,CCC(C)(C(=O)Nc1cccc(C)c1)N1CCC1=O (centres undefined),-3.52% [at 46 µM] (inactive)
5,Cc1ccc(NC(=O)[C@H](C)NC(=O)C2CCN(C(=O)[C@@H](N)C(C)C)CC2)cc1,-17.7% (inactive)
6,CNC(=O)C[C@@H]1CC[C@@H]2[C@H](COc3ccc(NC(=O)c4cc(C)on4)cc3C(=O)N2C)O1,3.15% [at 23.5 µM] (inactive)
7,Cc1cc(C)c(N2CCCC2C(=O)Nc2cccc(C(F)(F)F)c2)c(C)c1 (centres undefined),6.36% [at 35 µM] (inactive)
8,C/C=C/c1ccc([C@@H]2[C@@H](CO)N3CCCCN(C(=O)Nc4ccc(OC)cc4)C[C@H]23)cc1,17% (inactive)
9,O=C(NCC[C@H]1CC[C@H](NS(=O)(=O)c2ccc(F)cc2)[C@@H](CO)O1)c1ccc2c(c1)OCO2,-3.12% (inactive)
